Compound activity from PubChem BioAssay.
IkB sig inh = IkB Signaling | ABC-DLBCL IkBa-CBG/CBR dual luciferase ratio, 4 h; response scale: scaled: untreated 0%, proteasome inhibitor 100% | AID 445, 2006 | 0.04% of 110,000 active | Potency, µM (doses to about 57.1 µM), for the others: top-dose IkBa stabilization activation; active means well fitted curve in the direction sought with a large enough effect in the signal ratio, not every such curve was filed as active; inconclusive means small, poorly fitted or top-dose-only effect, or a change in a side signal; the % refers to the signal ratio;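 further: potency means the concentration at half of the fitted maximal effect; the direction sought is a rising ratio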
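Curves were fitted separately to fusion (green), unfused (red) and ratio luminescence, then classed by r2, magnitude and activity. Cells: OCI-Ly3, 4 h compound plus doxycycline at 37C; 10 uM MG-132 defined full response.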
IMPase cell inh = qHTS Assay for Identifying the Cell-Membrane Permeable IMPase Inhibitors | 120,000 tested, under 10 active | CHO-M1 cells, IP1 accumulation, HTRF TR-FRET ratio | Inositol monophosphatase 1 (Rattus norvegicus), P97697 | inhibition (IP1 accumulation), % at 46.1 µM; active means well fitted curve in the direction sought with a large enough effect in the signal ratio, not every such curve was filed as active; inconclusive means small, poorly fitted or top-dose-only effect, or a change in a side signal; inactive means no such curve, though single readings can be large or run the other way; the % refers to the signal ratio;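 further: cells stimulated with carbachol in lithium chloride buffer; plate controls were DMSO basal wells for no effect and reference inhibitor wells for full effect; higher means more IMPase inhibition seen as more IP1 and lower FRET ratio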
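Measured: the HTRF emission ratio (665/620 nm) plus the 620 nm donor channel, each fitted to the Hill equation to give AC50. Cells were CHO-M1 given compounds up to 46 uM and a 30 min carbachol stimulation at 37C.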
FLuc inh = qHTS Assay for Inhibitors of Firefly Luciferase. purified firefly luciferase, luminescence, 8 min. Luciferin 4-monooxygenase (Photinus pyralis), P08659. Potency, µM (series often up to 57.1 µM), for the others: at the top dose activity change, negative = inhibition, most hits filed as inhibitors. 2.2% of 72,000 active; further: potency means the concentration at half of the fitted maximal effect; on the % scale 0 is the no-effect control and ±100 the full control effect; nearly all actives have a fitted effect of over 40% in size
Target sequence (P08659 whole entry, looked up): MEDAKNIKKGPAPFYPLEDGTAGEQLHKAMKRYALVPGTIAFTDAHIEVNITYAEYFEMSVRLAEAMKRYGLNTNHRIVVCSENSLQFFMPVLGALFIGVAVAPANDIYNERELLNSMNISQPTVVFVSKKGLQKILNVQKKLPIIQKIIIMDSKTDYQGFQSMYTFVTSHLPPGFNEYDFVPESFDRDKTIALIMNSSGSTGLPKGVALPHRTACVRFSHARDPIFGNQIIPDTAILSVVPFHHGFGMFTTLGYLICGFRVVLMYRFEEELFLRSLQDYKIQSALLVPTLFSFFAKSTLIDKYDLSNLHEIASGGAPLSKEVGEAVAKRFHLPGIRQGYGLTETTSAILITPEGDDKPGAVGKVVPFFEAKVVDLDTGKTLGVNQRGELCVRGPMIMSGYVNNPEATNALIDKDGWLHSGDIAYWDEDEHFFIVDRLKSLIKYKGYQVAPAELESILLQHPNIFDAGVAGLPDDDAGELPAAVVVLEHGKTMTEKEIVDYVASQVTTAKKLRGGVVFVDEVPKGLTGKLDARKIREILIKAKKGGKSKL
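Firefly luciferase (PKLight detection mix) with 10 uM ATP in pH 7.2 imidazole buffer (KCl, MgCl2, Tween 20, BSA). Compounds tested across a concentration series (qHTS). Luminescence read after 8 min at ambient temperature.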
p53ts 32C tox = qHTS Screen for Compounds that Selectively Target Cancer Cells with p53 Mutations: Cytotoxicity of p53ts Cells at the Permissive Temperature; 0.93% of 130,000 active; AID 924, 2007; Potency, µM (series often up to 46.1 µM), for inactives: top-dose activity change, negative = cytotoxicity, most hits filed as cytotoxic; H1299-p53A138V at 32C, ATP luminescence viability, 24 h;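 further: potency means the concentration at half of the fitted maximal effect; 0% = DMSO and -100% = full killing by reference compound; nearly all actives have a fitted effect of over 55% in size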
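ATP-content luminescence (ATPlite) read-out after 24 h compound exposure at 32C in H1299-p53A138V cells (600/well). Tested up to 46 uM. Normalized to DMSO (0%) and 100 uM tamoxifen (100% killing); Hill-fit AC50.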
p53ts 39C tox = qHTS Screen for Compounds that Selectively Target Cancer Cells with p53 Mutations: Cytotoxicity of p53ts Cells at the Nonpermissive Temperature | Potency, µM (top dose mostly 46.1 µM), for the others: at the top dose activity change, negative = cell killing, most hits filed as cytotoxic | AID 902, 2007 | H1299-p53A138V viability at 39C, ATP luminescence, 24 h | 1.5% of 130,000 active; further: potency means the concentration at half of the fitted maximal effect; on the % scale 0 is the no-effect control and ±100 the full control effect; nearly all actives have a fitted effect of over 55% in size
Hsp90 Hop PPI = qHTS Assay for Disrupters of an Hsp90 Co-Chaperone Interaction; AlphaScreen TPR2A-His6 binding biotin-Hsp90 C-terminal peptide; Potency, µM (highest dose often 57 µM), without a hit: top-dose activity change, negative = inhibition; 0.44% of 71,000 active; AID 595, 2007; active means well fitted curve in either direction with a large enough effect; inconclusive means small, poorly fitted or top-dose-only effect, or another doubt; further: potency means the concentration at half of the fitted maximal effect; on the % scale 0 is the no-effect control and ±100 the full control effect
* = called active by the depositor; u = inconclusive; x = no result shown; [ ] = dose if it differs, or a comment. This excerpt belongs to a sample that is enriched for hits. Unless noted, the call rests on the fitted dose curve; in most records, active means well fitted curve in the direction sought with a large enough effect; inconclusive means small, poorly fitted or top-dose-only effect, or another doubt; inactive means no such curve, though single readings can be large; an effect the other way counts as inactive or inconclusive.

SMILES	IkB sig inh	IMPase cell inh	FLuc inh	p53ts 32C tox	p53ts 39C tox	Hsp90 Hop PPI
COc1cc(NC(=O)C2CCN(S(=O)(=O)c3c(C)noc3/C=C/c3c(C)cc(C)cc3C)CC2)cc(OC)c1	u	x	x	7%	u	x
CCCCOC(=O)Nc1ccc(N2CCCCC2)cc1	-2%	10	13µM*	u	u	-12%
CC(C)C(=O)Nc1ccc(NC(=O)c2cccnc2)cn1	x	1	x	x	x	x
CC1CCc2c(sc3nc(SCC(=O)NCc4ccco4)nc(N)c23)C1 (stereo not given)	u	8	13µM*	u	u	-2%
CC1(C)CC(=O)c2sc(N3CCCCC3)nc2C1	-2%	-4	-9%	-13%	-10%	3%
O=C1c2[nH]nc(-c3ccc(Br)cc3)c2C(c2cccc(O)c2)N1c1ccc(Cl)cc1 (stereo not given)	u	x	x	u	16µM*	x
CC[C@]1(O)C[C@@H]2CN(CCc3c([nH]c4ccccc34)[C@](C(=O)OC)(c3cc4c(cc3OC)N(C=O)[C@H]3[C@@](O)(C(=O)OC)[C@H](C(=O)OC)[C@@]5(CC)C=CCN6CC[C@]43[C@H]65)C2)C1	1%	7	1%	-17%	-24%	-6%
Cc1ccc(-n2ncc3c(NC4CCCCC4)ncnc32)cc1	u	x	x	u	7.9µM*	x
O=C(Nc1cccc(O)c1)c1noc2c1CCc1ccccc1-2	u	-10	x	4µM*	2.5µM*	x
Cc1cccc(NC(=O)Nc2cccc(F)c2)n1	1%	1	-7%	-6%	-6%	u
O=C(NCC(c1cccnc1)N1CCOCC1)C(=O)Nc1ccc(F)cc1 (stereo not given)	u	x	x	-5%	-26%	x
CCC(C(=O)NCCc1ccc(Cl)cc1)n1ccc2cc(S(=O)(=O)N3CCCCC3)ccc21 (stereo not given)	u	x	x	7%	-4%	x
N#Cc1cn(-c2ccccc2)nc1-c1ccccc1	-1%	2	-16%	-1%	-11%	8%
CCCCN(C)CCNC(=O)c1ccc(Cn2c(=O)[nH]c3cc(OC)c(OC)cc3c2=O)cc1	u	x	x	1%	20%	x
COc1ccc(C(=O)NCC(c2cccnc2)N2CCN(c3ccc(F)cc3)CC2)cc1OC (stereo not given)	3%	-3	-2%	-5%	-8%	-7%
CCOc1ccc(-n2nc3ccc(NC(=O)c4ccc(-c5cccc(Cl)c5)o4)cc3n2)cc1	u	u	x	u	7.9µM*	x
COc1ccccc1C1Nc2c(sc3nc(C)cc(C)c23)C(=O)N1c1ccccc1 (stereo not given)	u	x	x	u	13µM*	x
O=C(Nc1ccc2nc(-c3cccnc3)[nH]c2c1)c1ccco1	4%	u	16µM*	u	-28%	-1%
O=C(Nc1ccc2oc(-c3cccc(Cl)c3Cl)nc2c1)c1cccc(Br)c1	0%	-6	x	u	10µM*	x
COc1cccc(NC(=O)c2ccc(CN3CCOCC3)cc2)c1	u	-1	u	13µM*	10µM*	-1%
COC(=O)c1ccc(NC(=O)c2ccccc2NS(C)(=O)=O)cc1	u	15	16µM*	-24%	-25%	3%
O=C(Nc1cccc(NC(=O)c2cccs2)c1)c1ccco1	14%	u	-7%	-2%	-1%	-5%
O=C(NCc1ccccc1)c1nc(S(=O)(=O)Cc2ccc(F)cc2)ncc1Cl	u	x	x	16µM*	5µM*	x
CCOC(=O)CSc1nc2ccccc2c(=O)n1C1CCCC1	0%	14	1%	14%	5%	-3%
CCc1ccccc1NC(=O)CSc1ncc2c(n1)-c1ccccc1N(Cc1ccc(C)cc1)S2(=O)=O	u	x	x	-9%	-10%	x
SMILES	IkB sig inh	IMPase cell inh	FLuc inh	p53ts 32C tox	p53ts 39C tox	Hsp90 Hop PPI
COc1ccc(-c2cn3nc(N4CCC(C(=O)Nc5cc(Cl)ccc5C)CC4)sc3n2)cc1	x	x	x	-11%	x	x
O=C(CSc1nc(=O)[nH]c2c1CCCC2)Nc1ccccc1C(F)(F)F	4%	x	x	10%	23%	x
Cc1cccc(NC(=O)c2ccc3ccccc3n2)c1C	x	3	x	x	x	x
Cn1c(-c2ccc(Br)o2)nc2ccccc21	8%	1	7.9µM*	7.9µM*	10µM*	-1%
Cc1cc(C(=O)Nc2ccc3c(c2)OCCO3)c(C)o1	16%	-9	16µM*	16µM*	13µM*	u
CCn1c(SCC(=O)Nc2ccccc2N2CCOCC2)nnc1-c1ccccc1	-2%	15	3%	6%	9%	-5%
COc1ccc(-c2cn3cccnc3n2)cc1NC(=O)c1cc(C)cc(C)c1	u	x	x	6%	-8%	x
Cc1ccc(NC(=O)c2cc(S(=O)(=O)NC3CCCCCC3)ccc2F)cc1F	u	x	x	u	-22%	x
Cc1nc(CC(=O)Nc2ccc(C(N)=O)cc2)cs1	u	x	x	5%	17%	x
O=C(/C=C/c1cn(CC(O)CN2CCCCCC2)c2ccccc12)c1ccccc1 (stereo not given)	u	x	x	-13%	u	x
CCOc1cc(C(=O)NCCc2csc(-c3ccc(C)cc3)n2)cc(OCC)c1OCC	u	x	x	2%	-14%	x
COc1ccc(-c2nc3ccccc3s2)cc1O	u	-8	1µM*	5µM*	2.5µM*	0%
Cc1cc2nc(-c3cccc(NC(=O)C(C)C)c3C)oc2cc1C	4%	x	x	u	0.13µM*	x
O=C(Nc1ccc2nc(SCC(=O)N3CCCc4ccccc43)sc2c1)c1ccccc1	2%	x	x	-7%	17%	x
CC1=C(\C=C/C(C)=C/C=C\C(C)=C\C(=O)O)C(C)(C)CCC1	u	4	0%	22%	5%	-6%
CCC(=O)N(CC)C1=C(O)c2ccccc2C(=O)C1=O	x	9	x	x	x	x
Cc1ccc2nc(-c3c[nH]c4ccccc34)c(Nc3ccccc3C)n2c1	u	x	x	-1%	6%	x
COc1ccccc1S(=O)(=O)Cc1ccc(C(=O)NCc2ccc(Cl)cc2)o1	u	x	x	5%	6%	x
NCCCCCCNS(=O)(=O)c1cccc2c(Cl)cccc12	u	0	1%	-9%	32µM*	-1%
O=C(c1ccco1)n1c(=S)nc2ccccn21	3%	2	5µM*	-4%	-11%	-6%
CCc1ccc(Sc2cc(C(=O)O)c3ccccc3n2)cc1	0%	x	x	-4%	u	x
